Our source for the growth values is PubChem BioAssay (NCI).

Molecules are shown by their SMILES. About 83,000 compounds went through this panel and 20% of them were active in at least one assay; those are over-represented in the sample as a whole.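 For each line, cells grew in 96-well plates with the test compound present at a single concentration for 48 hours.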 Values without a mark were called inactive. The source made the active and inactive calls. Rule for the calls: active = growth percent below 10; inactive = the rest.

Some test systems named below: SR leukemia; OVCAR-8 ovarian; OVCAR-5 ovarian; OVCAR-4 ovarian; SK-OV-3 ovarian; IGROV1 ovarian; OVCAR-3 ovarian; HS 578T breast; NCI/ADR-RES ovarian.
What all share (test): NCI-60 one-dose screen, 48 h (100 = growth as untreated, 0 = no growth, -100 = all killed)
Holding throughout (conditions): 10 µM unless noted

Consider `COc1cc2c(cc1OCCCN1CCN(C(=S)SCCC(C#N)(c3ccccc3)c3ccccc3)CC1)N=C[C@@H]1CCCN1C2=O`, for which the growth with SR leukemia was -37.6% (active); with OVCAR-8 ovarian, -0.777% (active); in the assay on OVCAR-5 ovarian it was -46.2% (active); with OVCAR-4 ovarian, -19.2% (active); with SK-OV-3 ovarian, -7.04% (active); in the assay on IGROV1 ovarian, -89.4% (active). The results for the growth with OVCAR-3 ovarian, with HS 578T breast and with NCI/ADR-RES ovarian were -89.3% (active), -54.4% (active) and 22.3%, respectively.

As for `Oc1c(CN2CCC(N3CCOCC3)CC2)cc(Cc2cc(CN3CCC(N4CCOCC4)CC3)c(O)c3ncccc23)c2cccnc12`, the growth with SR leukemia is 20%; in the assay on OVCAR-8 ovarian, 19.6%; in the assay on OVCAR-5 ovarian it was 47.3%; with OVCAR-4 ovarian, 15.4%; in the assay with SK-OV-3 ovarian, 0.924% (active); in the assay with IGROV1 ovarian it was 25%. Moreover, the figures for the growth with OVCAR-3 ovarian, in the assay with HS 578T breast and with NCI/ADR-RES ovarian were 19.6%, 58.9% and 40.7%, respectively.

Consider `COc1ccc(-c2cc(C(=O)N3N=C(c4ccc(N)cc4)CC3c3ccc(Cl)cc3)c3cc(OC)ccc3n2)cc1` (configuration not stated), for which the growth is 20.9% in the assay with SR leukemia; 56.4% with OVCAR-8 ovarian; 76.1% with OVCAR-5 ovarian; 53.9% in the assay with OVCAR-4 ovarian; 89.7% in the assay with SK-OV-3 ovarian; 39.6% in the assay with IGROV1 ovarian. The growth in the assay with OVCAR-3 ovarian is 42.7%; in the assay on HS 578T breast it was 87.3%; with NCI/ADR-RES ovarian, 14.8%.

As for `C=C1C(=O)O[C@H]2[C@H]1CC/C(COC(=O)NCc1ccc(Cn3c(=O)sn(-c4ccccc4)c3=O)cc1)=C\CC[C@@]1(C)O[C@@H]21`, the growth in the assay with SR leukemia was -4.67% (active); in the assay with OVCAR-8 ovarian, 42%; in the assay with OVCAR-5 ovarian it was 68.3%; with OVCAR-4 ovarian, 34.8%; with SK-OV-3 ovarian it was 134%; in the assay with IGROV1 ovarian, -40.1% (active). The growth in the assay on OVCAR-3 ovarian is -15.6% (active); in the assay with HS 578T breast it was 87.5%; in the assay on NCI/ADR-RES ovarian it was 106%.

Regarding `CCN1C(=O)N(c2ccccc2)C2NC(=S)N(/N=C/C=C/c3ccccc3OC)C21` (configuration not stated), the growth with SR leukemia was 17.4%; with OVCAR-8 ovarian it was 9.48% (active); in the assay with OVCAR-5 ovarian, 27.8%; with OVCAR-4 ovarian, 45.5%; in the assay on SK-OV-3 ovarian it was 31.6%; in the assay with IGROV1 ovarian, 3.96% (active). In addition, the growth in the assay on OVCAR-3 ovarian was 4.35% (active); in the assay on HS 578T breast, 20.2%; in the assay on NCI/ADR-RES ovarian, 6.95% (active).

Turning to `COC(=O)[C@@]12CC=C(C)[C@]3(C[C@H](c4ccoc4)OC3=O)[C@H]1C=C[C@@H](O)[C@@]2(O)C(=O)OC`, the growth in the assay on SR leukemia was 89.2%; in the assay with OVCAR-8 ovarian, 96.4%; in the assay on OVCAR-5 ovarian it was 103%; in the assay on OVCAR-4 ovarian, 110%; in the assay on SK-OV-3 ovarian, 99.9%; in the assay with IGROV1 ovarian it was 92.4%. The growth in the assay with OVCAR-3 ovarian was 105%; in the assay on HS 578T breast, 111%.

Take `CCOC(=O)c1cnn(CC(C)O)c1NC(=O)NCc1ccccc1C(F)(F)F` (configuration not stated): the growth in the assay with SR leukemia was 82.3%; in the assay with OVCAR-8 ovarian, 97.6%; in the assay with OVCAR-5 ovarian, 102%; with OVCAR-4 ovarian, 98.6%; in the assay on SK-OV-3 ovarian, 101%; in the assay with IGROV1 ovarian, 95.5%. In addition, the growth was 108% in the assay on OVCAR-3 ovarian, 110% in the assay with HS 578T breast and 100% in the assay with NCI/ADR-RES ovarian.

On to `CN1CCN(Cc2ccc(NC(=O)c3cncc(C#Cc4cnc(N)cc4C#N)c3)cc2C(F)(F)F)CC1`, for which the growth with SR leukemia is 1.8% (active); in the assay on OVCAR-8 ovarian it was 22.6%; with OVCAR-5 ovarian it was 15.8%; with SK-OV-3 ovarian, -14.6% (active); with IGROV1 ovarian, 1.46% (active); in the assay on OVCAR-3 ovarian, 28.4%. In addition, the growth is -8.07% (active) in the assay with HS 578T breast and 66.3% in the assay with NCI/ADR-RES ovarian.

On to `O=C(Cc1ccc(/C=C/C(=O)c2ncc[nH]2)cc1)Nc1cc(F)c(F)c(F)c1`, for which the growth in the assay with SR leukemia was 14.9%; with OVCAR-8 ovarian, 41.7%; in the assay on OVCAR-5 ovarian, 80.7%; with OVCAR-4 ovarian it was 72.7%; with SK-OV-3 ovarian, 103%; with IGROV1 ovarian, 55.8%. The growth with OVCAR-3 ovarian was 3.93% (active); with HS 578T breast, 37%; in the assay on NCI/ADR-RES ovarian it was 66.5%.

In the case of `O=C(/C=C/c1cn(-c2ccccc2)nc1-c1ccccc1)CCC(=O)NO`, the growth was 82.3% with SR leukemia; 97.2% in the assay on OVCAR-8 ovarian; 118% in the assay with OVCAR-5 ovarian; 98.8% with SK-OV-3 ovarian; 104% with IGROV1 ovarian; 99% in the assay with OVCAR-3 ovarian. Moreover, the growth is 95.3% with HS 578T breast and 101% in the assay with NCI/ADR-RES ovarian.

Take `N#Cc1c(-c2ccc(Cl)cc2)nc(NN=Cc2ccc[nH]2)nc1N1CCOCC1`: the growth in the assay with SR leukemia was 31.2%; with OVCAR-8 ovarian, 85.1%; with OVCAR-5 ovarian it was 99.6%; with OVCAR-4 ovarian, 72.6%; with SK-OV-3 ovarian it was 84.7%; in the assay on IGROV1 ovarian, 67.9%. Further, the growth in the assay with OVCAR-3 ovarian was 45.6%; in the assay on HS 578T breast it was 95%; with NCI/ADR-RES ovarian it was 84.5%.

For the compound `N#Cc1c(-c2ccc(Br)cc2)nc2c(N=Nc3ccc(S(N)(=O)=O)cc3)c(N)nn2c1N`, the growth was 41.2% in the assay with SR leukemia; 46.6% with OVCAR-8 ovarian; 72.3% in the assay with OVCAR-5 ovarian; 61.2% with OVCAR-4 ovarian; 82.8% with SK-OV-3 ovarian; 40.9% with IGROV1 ovarian. Besides, the growth was 55.3% in the assay with OVCAR-3 ovarian, 45.1% in the assay on HS 578T breast and 97% with NCI/ADR-RES ovarian.

`N#C/C(=C\c1ccc(-c2cccc(Cl)c2)o1)C(=O)Nc1ncc(Cc2ccc(Cl)cc2)s1`: the growth was 29.9% with SR leukemia; 40.4% in the assay with OVCAR-8 ovarian; 47.1% in the assay on OVCAR-5 ovarian; -45.5% (active) with OVCAR-4 ovarian; 78% in the assay with SK-OV-3 ovarian; 30.5% with IGROV1 ovarian. The growth in the assay with OVCAR-3 ovarian was 11.3%; in the assay with HS 578T breast, 24.4%; with NCI/ADR-RES ovarian it was 54.6%.

As to `CCN(CC)C(=O)CC1=C(C)/C(=C/c2[nH]c(-c3ccc[nH]3)cc2OC)N=C1C`, the growth with SR leukemia was -30% (active); in the assay with OVCAR-8 ovarian, 16.1%; in the assay with OVCAR-5 ovarian it was 51.4%; in the assay on OVCAR-4 ovarian, 43.9%; in the assay on SK-OV-3 ovarian, 22.4%; with IGROV1 ovarian, 30.6%. The values for the growth in the assay on OVCAR-3 ovarian, in the assay with HS 578T breast and with NCI/ADR-RES ovarian were 11.1%, 10.9% and 18.3%, respectively.

Regarding `CSc1nc2ccc(C)cc2cc1/C=C1/C=C(c2ccccc2)NC1=O`, the growth with SR leukemia was 10.1%; in the assay on OVCAR-8 ovarian it was 55.5%; in the assay with OVCAR-5 ovarian, 63.9%; in the assay with OVCAR-4 ovarian, -51.9% (active); with SK-OV-3 ovarian, 76.2%; in the assay on IGROV1 ovarian, 25.6%. In addition, the growth in the assay on OVCAR-3 ovarian was 6.24% (active); in the assay with HS 578T breast, 28.9%; with NCI/ADR-RES ovarian, 51.6%.

For the compound `COc1cc(C=C2C(=O)NC(=S)NC2=O)cc(CN2CCCC2)c1O`, the growth in the assay with SR leukemia is 107%; in the assay with OVCAR-8 ovarian it was 108%; in the assay on OVCAR-5 ovarian it was 106%; in the assay on OVCAR-4 ovarian, 119%; with SK-OV-3 ovarian, 94.4%; in the assay on IGROV1 ovarian, 106%. Besides, the growth is 111% in the assay with OVCAR-3 ovarian and 106% in the assay on HS 578T breast.

For `O=C(NN1C(=O)CSC1c1cccc([N+](=O)[O-])c1)c1ccc(NC(=O)c2ccccn2)cc1` (configuration not stated), the growth with SR leukemia was 20.5%; with OVCAR-8 ovarian it was 99.5%; in the assay on OVCAR-5 ovarian it was 92.6%; in the assay with OVCAR-4 ovarian, 110%; with SK-OV-3 ovarian it was 104%; with IGROV1 ovarian it was 90%. Also, the growth is 103% with OVCAR-3 ovarian, 103% in the assay on HS 578T breast and 90.8% in the assay on NCI/ADR-RES ovarian.

For `Cc1nn(C)c2ncnc(N/N=C/c3cccc(O)c3O)c12`, the growth was 7.79% (active) in the assay with SR leukemia; 18.2% with OVCAR-8 ovarian; 41.8% in the assay on OVCAR-5 ovarian; 9.76% (active) with SK-OV-3 ovarian; 15.4% with IGROV1 ovarian; 25.5% in the assay with OVCAR-3 ovarian. For the same compound, the growth was 52.3% in the assay with HS 578T breast and 11.9% in the assay on NCI/ADR-RES ovarian.
